# Screens: PubChem, National Center for Advancing Translational Sciences (NCATS)
# KinaseGlo FLuc: blocks Kinase-Glo luciferase, a counter-screen artifact | Q27757 | Potency, µM (series often up to 38.3 µM), for the others: top-dose activity change, negative = inhibition, actives largely listed as inhibitors | Kinase-Glo luciferase, ATP luminescence, 8 min | AID 1379 | 200,000 compounds, 0.28% hits; note: nearly all actives have a fitted effect of over 60% in size
#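 Kinase-Glo luciferase light output from ATP and luciferin was measured with 10 uM ATP, within the enzyme's linear range. Buffer: 50 mM imidazole pH 7.2, 50 mM KCl, 7 mM MgCl2, 0.01% Tween 20, 0.05% BSA; luminescence read after 8 min at ambient temperature.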
# RORg inh: blocks mouse ROR gamma transcriptional activity | P51450 | Drosophila S2 Gal4-RORgamma UAS-luciferase reporter, 20 h | Potency, µM (highest dose often 53.6 µM), for the others: at the top dose activity change, negative = inhibition, actives largely listed as inhibitors | 310,000 compounds, 5.4% hits; note: nearly all actives have a fitted effect of over 60% in size
# Target sequence (P51450 whole entry, looked up, the tested form may be a part): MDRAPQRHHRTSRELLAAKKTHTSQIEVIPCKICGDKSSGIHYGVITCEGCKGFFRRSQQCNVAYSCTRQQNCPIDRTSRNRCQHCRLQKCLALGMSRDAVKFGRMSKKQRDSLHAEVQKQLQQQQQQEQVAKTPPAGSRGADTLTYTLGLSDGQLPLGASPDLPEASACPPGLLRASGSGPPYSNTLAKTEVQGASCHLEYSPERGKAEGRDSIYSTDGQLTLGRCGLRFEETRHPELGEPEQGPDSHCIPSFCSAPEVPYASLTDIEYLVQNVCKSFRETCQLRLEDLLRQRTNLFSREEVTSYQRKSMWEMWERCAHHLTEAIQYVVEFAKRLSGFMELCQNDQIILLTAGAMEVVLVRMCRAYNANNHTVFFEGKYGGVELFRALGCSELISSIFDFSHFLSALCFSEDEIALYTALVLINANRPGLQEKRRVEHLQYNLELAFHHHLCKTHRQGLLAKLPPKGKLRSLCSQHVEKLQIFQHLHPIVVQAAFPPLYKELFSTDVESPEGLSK
#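 Stable Schneider cell line, Gal4 DNA-binding domain fused to ROR gamma, UAS-luciferase. Cmpd 1 hr RT → CuSO4 700 uM final → 20 hr RT → luciferase reagent 10 min → luminescence.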
# Gal4-VP16 FLuc: counter-screen for ROR gamma inhibitors: Gal4-VP16 reporter; Drosophila S2 Gal4-VP16 UAS-luciferase, luminescence, 20 h; Potency, µM (highest dose often 53.6 µM), for the others: at the highest dose activity, negative = inhibition, most hits filed as inhibitors; 310,000 compounds, 3.5% hits; AID 2546;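 note: Gal4-VP16 expression switched on by copper sulfate through the metallothionein promoter; nearly all actives have a fitted effect of over 50% in size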
# Numbers without * were called inactive; ? = inconclusive; / = not tested or not shown; [ ] = remark or other dose. Rows were chosen to be rich in hits. Some 6.2% of all compounds tested hit in one or more screens of this group. Calls come from the whole dose curve; as a rule, active = well fitted curve in the direction sought with a large enough effect; inconclusive = small, poorly fitted or top-dose-only effect, or another doubt; inactive = no such curve, though single readings can be large; an effect the other way counts as inactive or inconclusive. % is set by controls: 0 for no effect and ±100 for the full control effect; potency is the fitted concentration of half-maximal effect.
SMILES,KinaseGlo FLuc,RORg inh,Gal4-VP16 FLuc
Cc1ccc(-n2c(C)csc2=N)cc1,17%,?,-15%
CCCCC(=O)N/N=C/c1ccc(N2CCOCC2)c([N+](=O)[O-])c1,1%,36%,-3%
COc1cccc(C(C(=O)NCC2CCCO2)N(C(=O)Cn2nnc3ccccc32)c2ccc(NC(C)=O)cc2)c1OC (stereo not drawn),/,-2%,-3%
COCC(=O)N/N=C\c1ccccc1OC/C=C/c1ccccc1,/,-4%,-17%
NC(N)=NCCC[C@H](NC(=O)c1ccccc1)C(=O)Nc1ccc([N+](=O)[O-])cc1,/,4%,2%
COc1ccc(-n2c(-c3ccc(Br)cc3)c[n+]3c2CCc2ccccc2-3)cc1,-1%,-69%,6.3µM*
CC(C)NS(=O)(=O)c1ccc(NCCCn2ccnc2)c([N+](=O)[O-])c1,/,4%,-5%
Cn1c(=O)c2c(nc(NCc3ccccc3)n2Cc2ccc(F)cc2)n(C)c1=O,0%,?,14µM*
COc1ccc(C(=O)C2CCCN(C(=O)c3cccc(N4CCCC4=O)c3)C2)cc1OC (stereo not drawn),/,56%,-10%
COc1ccc(OCC(=O)Nn2c(-c3ccc(C)cc3)nc3ccccc3c2=O)cc1,-7%,-37%,6.3µM*
CCN1CCN(/C=N/c2nc3c(s2)CCCC3)CC1,-11%,8.9µM*,7.1µM*
CCCc1nc2ccccc2n1CCc1ccccc1,0%,7.1µM*,-29%
O=C(NC(=S)NCCCN1CCOCC1)c1ccco1,1%,4%,-9%
CSc1ncccc1C(=O)Nc1ccc(S(=O)(=O)NC2=NCCCCC2)cc1,-1%,15%,18%
N#Cc1ccccc1NC(=S)NC(=O)C1CCC1,/,?,-6%
Cc1ccnc(SCC(=O)Nc2cc(C)on2)n1,/,1%,6%
Nc1nc(SCC(=O)Nc2ccccc2Sc2ccccc2)n[nH]1,-5%,24%,-9%
Cc1ccc2nc(-c3ccccn3)c(NC3CCCC3)n2c1,-1%,4%,-2%
C[C@]12C=CC(=O)C=C1CC[C@@H]1[C@H]3C[C@@H](O)[C@](O)(C(=O)CO)[C@@]3(C)C[C@H](O)[C@]12F,-2%[17.1 µM],2%[16.9 µM],0%[17 µM]
COc1cccc(-c2nc(CSCC(=O)N3CCc4ccccc43)c(C)o2)c1,-1%,-23%,-8%[0.365 µM]
COC(=O)C1=C(C)NC(=O)NC1c1ccsc1 (stereo not drawn),-7%,-10%,0%
Fc1ccc(NC(=S)NC2CCCCC2)c(F)c1F,/,8.9µM*,7.1µM*
O=C(C[n+]1ccccc1)N/N=C/c1cc(Br)ccc1O,/,?,-1%
COc1cc(/C=N/O)cc(Br)c1OC,1%,-16%,-4%
O=C(CN1C(=O)/C(=C/c2ccco2)SC1=S)NC1CCS(=O)(=O)C1 (stereo not drawn),/,3%,0%
SMILES,KinaseGlo FLuc,RORg inh,Gal4-VP16 FLuc
CC1=NN(c2cccc(C(=O)O)c2)C(=O)/C1=C\C=C\c1ccco1,-4%,3.5µM*,?
Nc1nc(CN2CCN(C(c3ccccc3)c3ccccc3)CC2)nc(Nc2ccccc2)n1,/,3.2µM*,?
CNC(=O)c1nnsc1S(=O)c1ccc(Cl)cc1 (stereo not drawn),-8%,1.3µM*,5µM*
O=C(Nc1nc2ccccc2s1)c1ccc([N+](=O)[O-])o1,/,-24%,0%
Cc1cc(C(=O)N/N=C/c2ccc(OCc3ccccc3)cc2)c(C)o1,4%,?,-16%
CCCn1c(C)nc2c(N(CCN(CC)CC)CCN(CC)CC)nc(C)nc21,-7%,0%,-1%
CCCC(=O)N1CCN(c2ccc(NC(=O)c3ccc([N+](=O)[O-])o3)cc2Cl)CC1,1%,20µM*,?
Cc1ccccc1N1CN(Cc2ccco2)CNC1=S,5%,10µM*,?
N/C(=N\c1nc2ccccc2o1)NC(=O)c1ccccc1F,-2%,2.5µM*,7.9µM*
O=C(/C=C/c1ccc(Cl)c(Cl)c1)NC1=NCCS1,4%,7.9µM*,?
Cc1cccc(CN2CCCC(C(=O)Nc3ccc(-c4cscn4)cc3)C2)c1 (stereo not drawn),/,31%,-14%
CC(C)c1ccccc1-n1cc[nH]c1=S,4%,18%,-2%
O=C(CC1C(=O)NCCN1Cc1ccc(F)c(F)c1)NCCCn1ccnc1 (stereo not drawn),1%,20%,-2%
COc1ccc(C(=O)NC(=S)NCc2cccnc2)cc1Cl,/,11µM*,?
COc1ccc(COC(=O)N/N=C2/C[C@@H](O)[C@@H](O)[C@@H]3[C@H]4C(=O)N(c5ccc(F)cc5F)C(=O)[C@@H]4CC[C@@H]23)cc1,/,18%[10 µM],2%[10 µM]
O=C(NCc1ccccn1)c1ccc(NS(=O)(=O)c2ccccc2)cc1,/,41%,-2%
